Measured values published in PubChem BioAssay (NCI).
The panel holds about 83,000 compounds, 20% with a hit somewhere; the sample as a whole holds those more often.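 Method: cells in 96-well plates; compound added at one concentration; 48 h incubation; percent growth measured; values under 10 scored active.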 A number with no mark means an inactive call. Activity calls are given as the source filed them.

What was measured:
Experiment in all cases: NCI-60 one-dose screen, 48 h (100 = growth as untreated, 0 = no growth, -100 = all killed)
Conditions in all cases: 10 µM unless noted
[1] = test system: SR leukemia
[2] = test system: RPMI-8226 leukemia
[3] = test system: OVCAR-8 ovarian
[4] = test system: OVCAR-5 ovarian
[5] = test system: OVCAR-4 ovarian
[6] = test system: SK-OV-3 ovarian
[7] = test system: OVCAR-3 ovarian
[8] = test system: HS 578T breast
[9] = test system: NCI/ADR-RES ovarian
[10] = test system: T-47D breast
[11] = test system: BT-549 breast
[12] = test system: MDA-MB-435 melanoma
[13] = test system: SW-620 colon
[14] = test system: MCF7 breast
[15] = test system: HCT-116 colon
[16] = test system: HCC-2998 colon
[17] = test system: KM12 colon
[18] = test system: IGROV1 ovarian

SMILES | growth [1] | growth [2] | growth [3] | growth [4] | growth [5] | growth [6] | growth [7] | growth [8] | growth [9] | growth [10] | growth [11] | growth [12] | growth [13] | growth [14] | growth [15] | growth [16] | growth [17] | growth [18]
C=C1C(=O)O[C@H]2[C@H]1CC/C(COC(=O)NCc1cccc(OC)c1)=C\CC[C@@]1(C)O[C@@H]21 | 8.59% (active) | -23.1% (active) | 46.1% | 66.6% | 49% | 71.6% | -7.55% (active) | 75.7% | 57.3% | 11.9% | 16.6% | 45.5% | -35.4% (active) | 8.22% (active) | -70.9% (active) | 81.6% | 88% | 
O=C(Nc1ccc(Br)cc1)Nc1cccc(Br)c1 | 38% | 8.97% (active) | 48.8% | 76.8% | 28.8% | 75.2% | 16.2% | 76% | 46.4% | -10.5% (active) | 58.2% | 47.4% | 29% | 13.3% | 27.5% | 27.6% | 13.2% | 
O=c1c2cc(Cl)ccc2oc2ccc(OCCCCCN3CCCCCC3)cc12 | 47.5% | 60.3% | 82.1% | 97.9% | 91.8% | 78.9% |  | 83% | 85.7% | 74.4% | 79% | 80.8% | 84.6% |  |  | 88.5% | 84.8% | 90.6%
COC(=O)OC1C(O[C@H]2C[C@H]3[C@@H]4CC=C5C[C@@H](O)CC[C@]5(C)[C@H]4CC[C@]3(C)[C@H]2[C@H](C)C(=O)CCC(C)C)OCC(O)C1OC1OCC(O)C(O)C1OC(=O)c1ccc(OC)cc1 (some centres not stated) | 2.6% (active) | -40.7% (active) | 26.8% | 31.2% | 57.1% | -44.5% (active) | 58.1% | -16.5% (active) | 70.5% | -5.41% (active) | 6.19% (active) | -15.3% (active) | -55.9% (active) | -8.41% (active) | 5.29% (active) | 53.7% | 39.2% | 
CCOC(OCC)c1cnc2nc(NC(C)=O)[nH]c(=O)c2n1 | 99.9% | 106% | 102% | 101% | 107% | 106% |  | 102% |  | 99.9% | 112% | 105% | 103% | 96.4% | 102% | 107% | 108% | 101%
Clc1ccc(-c2cnc3c(-c4ccnc(N5CCNCC5)c4)cnn3c2)cc1 | -0.57% (active) | -39% (active) | 1.08% (active) | -21.2% (active) | -60.9% (active) | 85.2% | -14.6% (active) | -32% (active) | -0.0998% (active) | -55.6% (active) | 78.1% | -51.1% (active) | -50.4% (active) | -63.4% (active) | -68.3% (active) | -43% (active) | -3.73% (active) | 
COc1ccc(-c2cc(-c3ccc(OC)cc3)c3sc(=O)[nH]c3n2)cc1 | 98.1% | 85.3% | 82.4% | 101% | 95.6% | 92.8% | 101% | 67.7% | 92.2% | 78.6% | 92.9% | 107% | 95.9% | 87.4% | 96.8% | 98.7% | 93.9% | 
COc1ccc(Cl)cc1Nc1nc(C(F)(F)F)ccc1C(=O)NN | 1.9% (active) | 4.71% (active) | 18.9% | 40.6% | -4.08% (active) | 8.79% (active) | 33.6% | 95.8% | 9.26% (active) | 29.4% | 20.2% | 40.2% | 88.6% | 90.4% | 38.8% |  | 38.6% | 
COc1cc(C2CC(c3cccc(Nc4ccnc5cc(Cl)ccc45)c3)=NN2C=O)cc(OC)c1OC (configuration not stated) | 4.97% (active) | 21% | 23.2% | 41.6% | -16.7% (active) | 0.586% (active) | -81.2% (active) | -20.1% (active) | 5.17% (active) |  | -36% (active) | -68.1% (active) | 13.1% | 2.77% (active) | 7.38% (active) | 37.4% | 9.52% (active) | 
O=S(=O)(Nc1ccc2ccccc2c1)N1CCCCC1 | 38.1% | 82.4% | 68.2% | 79.1% | 85.1% | 52% | 53.2% | 47.5% | 6.41% (active) | 50.3% | 47.3% | -0.27% (active) | 41% | 49% |  | 45.3% | 39.7% | 
OC(COCc1ccccc1)COCc1ccccc1 | 89.2% | 109% | 106% | 108% | 107% | 103% | 94.7% | 122% | 127% | 101% | 98.6% | 112% | 110% | 92.6% | 99% | 97.9% | 105% | 
CC1=C(O)C(=O)CC1 | 78.4% | 110% | 101% | 112% | 105% | 107% | 115% | 107% | 106% | 103% | 89% | 98.1% | 108% | 91.8% | 105% | 99.7% | 104% | 
CCN(CC)c1ccc2c(cc1=O)[C@@H](NC(C)=O)CCc1cc(OC)c(OC)c(OC)c1-2 | -14.1% (active) | 14.9% | 12.3% | 54.1% | 48.2% | 24.3% |  | 40.5% | 85.7% |  | 1.73% (active) | -43.9% (active) | 23.3% | 14.9% |  | 22.9% | 5.97% (active) | 28%
CCC1=CC2CN(C1)Cc1c([nH]c3ccccc13)[C@@](C(=O)OC)(c1cc3c(cc1OC)N(C)[C@H]1[C@@](O)(C(=O)OC)[C@H](OC(C)=O)[C@]4(CC)C=CCN5CC[C@]31[C@@H]54)C2 (some centres not stated) | 6.9% (active) | 31.4% | 21.3% | 15.6% | 29.6% | 7.75% (active) |  | 29.1% | -16.1% (active) | 76.1% | -27.2% (active) | 2.28% (active) | 29.1% |  | -9.83% (active) | -36% (active) | 0.29% (active) | 35.7%
COc1ccc(C2=NNC(c3ccc(Oc4nc5c(c(=O)n(C)c(=O)n5C)n4C)c(OC)c3)C2)cc1 (configuration not stated) | 62.7% | 80.4% | 94.4% | 102% | 98.1% | 117% | 108% | 89.4% | 87.2% | 86.3% | 88.6% | 93% | 109% | 87.6% | 98.2% | 102% | 97.6% | 
NC(N)=NC1CCCCC1 | 92.6% | 85.6% | 98.5% | 109% | 105% | 107% |  | 107% | 98% | 103% | 105% | 104% | 100% | 96.4% | 98.6% | 104% | -69% (active) | 107%
COc1cnc2c(c1)C(=O)c1c-2n(CCCNC(C)C)c(=O)c2cc(Cl)ccc12 | -52.1% (active) | -59% (active) | -41.6% (active) | -56.1% (active) | -77% (active) | -5.05% (active) |  | 58.1% | -9.91% (active) | -84.3% (active) | 30.9% | -94.6% (active) | -81.7% (active) | -58.6% (active) | -92.4% (active) | -52.1% (active) | -71.7% (active) | -57% (active)
CCCCCCCOc1cccc(/C=C2\N=C3SCCCN3C2=O)c1 | 105% | 91.7% | 102% | 115% | 85.6% | 107% | 90.6% | 109% | 97% | -15.5% (active) | 100% | 100% | 99.3% | 92.1% | 88.6% | 110% | 85.8% | 
